# Whole data set: some 24,000 sequences, median “enrichment r” near 0.99, cut for the highest 2% near 3.7. The full list was thinned out, with the highest values kept by preference.
# T1: UNK ZnF1-3 (human, UniProt Q9C0B0 31-174)
# T1 sequence: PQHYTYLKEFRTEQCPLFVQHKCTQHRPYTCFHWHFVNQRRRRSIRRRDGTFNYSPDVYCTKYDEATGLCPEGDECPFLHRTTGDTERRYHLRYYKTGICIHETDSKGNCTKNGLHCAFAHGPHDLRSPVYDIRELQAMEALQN
# B1: chr22:38201524:38201525:+_ENSG00000189060_ENST00000340857|hu_hu|FALSE|FALSE (ssRNA)
# RNA: GGGAGUUCUACAGUCCGACGAUCCGCAGGGGCGGACGUGGAAUUCUCGGUCAUGGUGGCCUGUCUGGUCCGGCUGUUGAAGGCGCCUUCCAAAGGGCCAGCCCUCGUCGGAGGCUGAGCAAAGCCUGCCUCGGGAUCUGCUCCCAACAGAGGAUUGAGCAUCA
# B2: chr16:17038481:17038482:+_ENSMUSG00000063358_ENSMUST00000069107|mus_mus|FALSE|FALSE (ssRNA)
# RNA: GGGAGUUCUACAGUCCGACGAUCCUUGUCCUGACCAAUUUAAGAUCUGUAUCCUGGCUGGAAUCUAGCAGUCUCUUCAAAAAUGAGUUCUUUGAGCUUCUCCUUAGGUAAGUCGUCCAACUCCAUGUCAAACUUGAAUGGCGCCAACAGAGGAUUGAGCAUCA
# B3: chr11:77336104:77336105:-_ENSG00000074201_ENST00000525064|hu_mus|hu_hu_hu_mus_False|48_108 (ssRNA)
# RNA: GGGAGUUCUACAGUCCGACGAUCCUCGCACAUUGCAGUGAACAUCGCCUCCAAUGCUGACUUAUCACUGGGCACAAAUCGAAAUUCAGUAAUAGGUUCAACAUCAUCAUUGUCUUCCUCAUCUUCAUCAGAGAGAGGUUCUUUCAACAGAGGAUUGAGCAUCA
# B4: 42454244_42454364_2548_CDS_ENSG00000166887_ENST00000318006|human|control|control (ssRNA)
# RNA: GGGAGUUCUACAGUCCGACGAUCAUGGAGAAGGUUCUUGAGCACUUGAUUGAACCGUUUCUUUUGUGCAUUUUCUUCCAAGACCUUUUCCAGGAAGAUGCGUAUGUCAUUGAUCUGAGUGUUUGCUGGCAGAAGGUUGAGGGCCAACAGAGGAUUGAGCAUCA
# B5: chr3:9412954:9412955:+_ENSG00000134077_ENST00000452837|hu_mus|hu_hu_hu_mus_False|1_78 (ssRNA)
# RNA: GGGAGUUCUACAGUCCGACGAUCGGUUGAUAUCUCUUCUUUGAUGGCUGGAUUUUCAUAAUAAUCUAAGAUAUGUGAAUCUGAAGUGCUGCUGGCAUGCUUUUUCUUACCAUCUUUCUCAUCUGCUUUGUCUCCUUGUCCAUUCAACAGAGGAUUGAGCAUCA
# B6: 32390341_32390461_6886_3pUTR_ENSMUSG00000053774_ENSMUST00000115151|mouse|control|control (ssRNA)
# RNA: GGGAGUUCUACAGUCCGACGAUCACUUUAACCCAAGGAGGACCCAGAGGUUCAAGGUUAUGUUCAACUAACUACACAGUCACUGAAGAGGUCAGCCUGAUCCAGGACAACCAGGACUAGAUAAAGAAAACUUAUCUCAAAGAACAACAGAGGAUUGAGCAUCA
# B7: chr5:56189439:56189440:+_ENSG00000095015_ENST00000399503|hu_hu|FALSE|FALSE (ssRNA)
# RNA: GGGAGUUCUACAGUCCGACGAUCAAAGACUGGAUGCUUCAGUAGCUCUCUUGAUGGAGGUCUGUCCUGAGGUUGAAGUUCUAAACAACGAAGAGCCACAUCUCGUAAACCAGGAGACAAAUGUGAAGGGAUCGAUGGAGCAGUCAACAGAGGAUUGAGCAUCA
# B8: chr3:142455422:142455423:-_ENSMUSG00000004591_ENSMUST00000043812|mus_hu|FALSE|FALSE (ssRNA)
# RNA: GGGAGUUCUACAGUCCGACGAUCGAAAAAACAAUAAAGUCAUAGAUUAGGAGAAAAAAAUAUAAAAUCAAACCAAACCAAAACAAACAAAAAACUACAGGCAAGUGGAAAGUCAUGGUUUGUAAAAAGACAACCCUAAAAGAGCAACAGAGGAUUGAGCAUCA
# B9: 2840810_2840930_7205_3pUTR_ENSG00000087266_ENST00000503393|human|control|control (ssRNA)
# RNA: GGGAGUUCUACAGUCCGACGAUCUGAGACCCUGUCUCAGAAAAAAAAAAAAAGAAAAGAAAAAGAAAAAGACAACAAGUUAAAAAAUGGGCAAAAGAUGAUAGACACUUCACAGGAGACAAAAUCAAAAUGGUUAAUAAAAACCAACAGAGGAUUGAGCAUCA
# B10: chr14:52780626:52780627:-_ENSMUSG00000035726_ENSMUST00000046709|mus_mus|FALSE|FALSE (ssRNA)
# RNA: GGGAGUUCUACAGUCCGACGAUCUGAGCACUGCACCACAUAUGGACUUGUAAGGAGGAAAAAAAAAAAAAAAAAAAAAAAAAAAACAGCCACGAGUGCCAGUGUUUGUCUUCUGAUGCAGCAAAAACAACCCCAGAAUGUGCACAACAGAGGAUUGAGCAUCA
# B11: chr7:141441981:141441982:+_ENSG00000106028_ENST00000265304|hu_mus|hu_hu_hu_mus_False|38_38 (ssRNA)
# RNA: GGGAGUUCUACAGUCCGACGAUCCUCAUGUCUUACAAACUGACGAAAUACCUGUAACACAGGUCUUCGAAACAUGGCUUCUGUUUUUCUUACAACCAGUCUAAUCUGCUUUUCCUAAAGGAAAGAAAGAAAAGAGAAAAAUGACAACAGAGGAUUGAGCAUCA
# B12: chr3:148802587:148802588:-_ENSG00000071794_ENST00000310053|hu_mus|FALSE|FALSE (ssRNA)
# RNA: GGGAGUUCUACAGUCCGACGAUCUCCAACAACUUGUCCUCUCAUAGUUCCAAAUAAAACCAAAUCUUGCUCUUCAUCACUCGUUAGGAAGUCAUCUGGAGGAAUAAUGUCUUGGAAUUCAAAAUGUGGCAAGAAAGUUGAGUACAACAGAGGAUUGAGCAUCA
# B13: chr4:148551591:148551592:-_ENSMUSG00000063077_ENSMUST00000060537|mus_hu|mus_mus_mus_hu_False|1_48 (ssRNA)
# RNA: GGGAGUUCUACAGUCCGACGAUCACCUGACAAAAUUAAAUAUCCCUGUAAAUUAGACAAUAAGCAGCAGGCAACAAAGUCUUUGCUUUGAAAUAUGUGCCAGGAAAAGUCAUCUUGUUUUUAGAUCUCAAGAGACACAACCAUCAACAGAGGAUUGAGCAUCA
# B14: 54532081_54532201_669_3pUTR_ENSMUSG00000073678_ENSMUST00000097739|mouse|control|control (ssRNA)
# RNA: GGGAGUUCUACAGUCCGACGAUCGACUGAGCAGAGACAUAAAGAAAGCAAAAGAAACACCACAGGGAAGGUUUCAACUGUAGUAACCAGACAUCUACACCAAAAAUGGAUUGUGCAAAACAACUGAUUUUUUUUUUUUUUUUACAACAGAGGAUUGAGCAUCA
# B15: chr1:33860009:33860010:-_ENSMUSG00000042197_ENSMUST00000044455|mus_mus|motif|central (ssRNA)
# RNA: GGGAGUUCUACAGUCCGACGAUCGCUGGAGAUAUCCCAAGGAACUGACGAGCUCUCACUUGGCCUAGAAUGAUGAAAUCGGAAACAACUCCUGGACUGCAGAUCACGUAUGACUCGGGACAUCUCAGCCACUUGUGUCUGGAGCAACAGAGGAUUGAGCAUCA
# B16: 110765750_110770449_1192_CDS_ENSG00000174437_ENST00000539276|human|control|control (ssRNA)
# RNA: GGGAGUUCUACAGUCCGACGAUCCUCAUUAAGGGAACAAGUAUCACCUUCCACUCUGUCCAGAAUGAACAUCCUGCAGACUGACAUCUGGUUUGUUGUAAGUGUACCAGUCUUGUCUGAGCAGAUAACAGAAGUACAACCAAGCAACAGAGGAUUGAGCAUCA
# Molecular target: T1, UNK ZnF1-3
# Test: nsRBNS (natural sequence RNA bind-n-seq); RBNS binding buffer (assumed for nsRBNS): 25 mM Tris pH 7.5, 150 mM KCl, 3 mM MgCl2, 0.01% Triton X-100, 500 ug/ml BSA, 20 U/ml SUPERase-In, 4 C; UNK is unkempt and MSI1 is Musashi-1; names of the RNAs are library labels; protein concentration not given here; high values mean tight binding
row,Binder,binding signal
1,B1,0.944 enrichment R
2,B2,0.719 enrichment R
3,B3,0.872 enrichment R
4,B4,1.14 enrichment R
5,B5,0.44 enrichment R
6,B6,1.33 enrichment R
7,B7,1.08 enrichment R
8,B8,3.8 enrichment R
9,B9,8.04 enrichment R
10,B10,12.8 enrichment R
11,B11,0.817 enrichment R
12,B12,1.23 enrichment R
13,B13,1.29 enrichment R
14,B14,4.75 enrichment R
15,B15,0.781 enrichment R
16,B16,0.886 enrichment R
